PREPL inhibitor = PREPL enzyme inhibitors, primary screen, biochemical, fluorescence polarization. Prolyl endopeptidase-like (Homo sapiens), Q4J6C6. recombinant PREPL, fluorescence polarization activity-based probe. inhibition, % at 5.96 µM. hit rate 0.68% among 320,000; in the data active means inhibition above about 43%;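 further: 0% = enzyme with DMSO and 100% = wells lacking enzyme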
Target sequence (Q4J6C6 whole entry, looked up): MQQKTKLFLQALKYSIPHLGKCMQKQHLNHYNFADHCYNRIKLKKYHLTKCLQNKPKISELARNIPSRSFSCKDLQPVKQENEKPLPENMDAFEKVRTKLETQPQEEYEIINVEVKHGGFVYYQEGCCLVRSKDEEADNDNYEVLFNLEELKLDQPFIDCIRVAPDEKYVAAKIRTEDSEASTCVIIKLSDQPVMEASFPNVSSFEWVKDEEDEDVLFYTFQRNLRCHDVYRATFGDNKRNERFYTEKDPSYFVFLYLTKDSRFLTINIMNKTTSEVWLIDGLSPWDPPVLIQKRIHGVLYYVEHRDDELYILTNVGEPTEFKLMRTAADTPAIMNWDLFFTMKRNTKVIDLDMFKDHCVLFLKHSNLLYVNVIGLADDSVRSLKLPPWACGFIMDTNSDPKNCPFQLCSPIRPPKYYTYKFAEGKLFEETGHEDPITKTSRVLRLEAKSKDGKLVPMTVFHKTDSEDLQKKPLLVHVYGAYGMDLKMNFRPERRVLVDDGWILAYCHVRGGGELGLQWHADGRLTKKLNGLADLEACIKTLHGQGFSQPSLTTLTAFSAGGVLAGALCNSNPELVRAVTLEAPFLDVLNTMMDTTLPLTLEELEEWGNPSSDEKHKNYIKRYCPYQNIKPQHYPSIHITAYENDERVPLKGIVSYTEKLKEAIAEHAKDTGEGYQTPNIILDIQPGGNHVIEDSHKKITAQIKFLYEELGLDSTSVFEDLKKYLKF
Rpn11 block = Rpn11 (PSMD14) deubiquitinase inhibitors, primary screen, biochemical, fluorescence polarization, uHTS; 26S proteasome non-ATPase regulatory subunit 14 (Homo sapiens), O00487; human 26S proteasome, Ub4-pepOG fluorescence polarization; 20S core pre-blocked with epoxomicin; inhibition, % at 20 µM; hit rate 0.59% among 360,000; AID 588493, 2011;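 active means inhibition at 20 µM, scaled to each plate's controls, above about 33%, limit read from the data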
NadD block = inhibitors of S. aureus NadD, primary screen, biochemical, colorimetric, uHTS; Nicotinate-nucleotide adenylyltransferase NadD (Staphylococcus aureus N315); purified NadD enzyme, colorimetric absorbance read-out; inhibition, % at 20 µM; hit rate 0.78% among 360,000; AID 602399, 2012; in the data active means inhibition above about 26%
PP5 inh = PP5 phosphatase inhibitors, primary screen, biochemical, fluorescence. hit rate 0.18% among 320,000. inhibition, % at 6.7 µM. purified PP5c, OMFP substrate fluorescence. Serine/threonine-protein phosphatase 5 (Homo sapiens), P53041. AID 1987, 2009;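 active means inhibition above the campaign's mean inhibition across all tested compounds plus 3 SD, cut at about 9.5% in these data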;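 further: 0% = DMSO only and 100% = 100 µM cantharidin control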
PP1 counter = PP1-alpha phosphatase inhibitors, primary screen, counter-screen for PP5 inhibitor project, biochemical, fluorescence, OMFP substrate, single point | Serine/threonine-protein phosphatase PP1-alpha catalytic subunit (Homo sapiens), P62136 | purified PP1alpha | inhibition, % at 6.7 µM | hit rate 0.9% among 320,000;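 active means inhibition above the mean inhibition of all tested compounds plus 3 SD, computed separately for each screening campaign, cut at about 15% in these data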
Rpn11 inh conf = Rpn11 (PSMD14) deubiquitinase inhibitors, confirmation, biochemical, fluorescence polarization, single concentration; shares compounds with Rpn11 block; purified human 26S proteasome, Ub4-pepOG fluorescence polarization; proteasome pretreated with epoxomicin; inhibition, % at 20 µM; hit rate 29% among 1,900; AID 602318, 2012
MMP-2 counter = MMP-2 enzyme inhibition, confirmation, counter-screen for RPN11 inhibitor project, biochemical, fluorescence, single concentration; shares compounds with Rpn11 block; recombinant MMP-2, FRET peptide cleavage fluorescence; inhibition, % at 20 µM; hit rate 4% among 1,900;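 further: human MMP-2 activated beforehand with APMA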
Thrombin inh = bovine thrombin protease inhibition, confirmation, counter-screen for Rpn11 inhibitor project, biochemical, fluorescence polarization, single concentration. inhibition, % at 20 µM. shares compounds with Rpn11 block. AID 602333, 2012. hit rate 13% among 1,900. bovine thrombin cleavage of Ub4-pepOG;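 active means mean inhibition at least 40% at 20 µM, or signal 3 deviations below plate average, so some actives read negative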;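 further: plate controls were thrombin with DMSO for no effect and buffer wells lacking thrombin for full effect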
Starred values were filed as active, the others as inactive; . = not tested or not shown; + = active, no number. In the library only some 2.4% were active in any assay of this set; here they are far more common. Unless noted, no stated cut-off is given here; in the data, active means inhibition above about 40%; inactive means the rest.

SMILES	PREPL inhibitor	Rpn11 block	NadD block	PP5 inh	PP1 counter	Rpn11 inh conf	MMP-2 counter	Thrombin inh
O=C(COC(=O)c1ccc(O)cc1)Nc1ccc(N2CCCCC2)cc1	20.2	56.3*	5.1	0.4	-3.0	1.0	2.3	-1.8
Nc1c(C(=O)N/N=C/c2ccc(F)cc2)oc2nc(-c3ccccc3)cc(-c3ccco3)c12	1.9	43.9*	10.9	0.4	10.2	94.4*	-18.5	20.4
Cc1cc(N2CCCC2)ccc1/C=C1\NC(=S)N(C)C1=O	25.3	.	16.4	1.5	-1.4	.	.	.
Cc1occc1C(=O)/C(C#N)=C/c1ccc(O)c(Br)c1	6.9	142.9*	0.5	-0.4	1.3	116.5*	-23.8	101.4*
C[C@@H]1CN([C@H](C)CO)C(=O)c2cc(Br)cnc2O[C@@H]1CN(C)C(=O)Nc1ccccc1	.	-2.7	-4.6	.	.	.	.	.
Cc1ccc(-c2nc(Nc3ccc(O)cc3)c3ccccc3n2)cc1	18.2	-2.2	9.3	9.2	-4.7	.	.	.
CN(CCO)c1ccc(C=NNc2ccc([N+](=O)[O-])cc2S(=O)(=O)Nc2ccccc2C(=O)O)cc1	11.4	90.0*	16.6	.	.	72.9*	-15.0	39.9
COC(=O)c1ccc(COc2ccccc2/C=N/Nc2cccc(C(=O)O)c2)cc1	.	-0.3	18.6	.	.	.	.	.
CCOC(=O)c1c(NC(=O)C(C)OC(=O)c2ccc(NC(=O)CC#N)cc2)sc2c1CCCC2 (stereo not drawn)	-14.2	52.6*	20.8	4.2	6.7	39.2	4.6	25.2
O=C(CSc1nc(=O)n2ccccc2n1)N1N=C(c2cccs2)CC1c1ccc(F)cc1 (stereo not drawn)	3.4	-8.8	12.8	1.9	10.2	.	.	.
COc1cc(OC)c(OC)cc1/C=C/c1cc(C(F)(F)F)[nH]c(=O)n1	8.8	65.1*	-5.9	-1.1	-4.4	22.2	-14.1	2.5
CCc1ccc(NC(=O)c2cc(-c3ccc(OC)cc3)on2)cc1	8.9	-0.6	1.2	3.1	-1.3	.	.	.
CCC(CC)C(=O)c1c[nH]c(C(=O)NCc2cccs2)c1	-7.8	70.7*	0.6	-4.7	-5.1	-16.7	-36.3	-5.7
COc1cc(/C=C2\SC(=S)N(NC(=O)c3cccc(O)c3)C2=O)ccc1O	.	.	-4.3	.	.	.	.	.
Cc1cc(NC(=O)CCC(=O)N(c2ccccc2)C(C(=O)NCC2CCCO2)c2cccnc2)no1 (stereo not drawn)	8.0	54.3*	1.0	-0.8	0.1	-8.1	-40.1	26.1
COc1cc(/C=C2\SC(=S)N(NC(=O)c3ccccc3OC)C2=O)ccc1O	.	75.4*	12.7	.	.	19.5	12.0	-0.7
O=C(COC(=O)CSc1ccc(Cl)cc1)Nc1ccc2[nH]c(=O)[nH]c2c1	38.7	3.7	1.1	.	.	.	.	.
O=C(CN1C(=O)c2ccccc2S1(=O)=O)NCCSc1ccccc1	0.7	40.8*	5.6	-0.5	1.4	-7.1	-26.1	-19.2
O=C(CSc1nc2ccccc2s1)c1cc2ccccc2o1	-12.7	55.8*	-9.3	0.7	7.4	29.2	19.8	14.8
O=C(CN1CCN(C(=O)c2cccs2)CC1)NC1CCCCC1	-4.2	41.5*	-2.3	0.5	2.6	-9.1	-33.5	-24.1
CC(=O)C1=C(O)C(=O)N(c2ccc(O)cc2)C1c1cccc([N+](=O)[O-])c1 (stereo not drawn)	9.7	2.6	-0.9	0.3	-2.6	.	.	.
COc1ccc(-c2ccc(NC(=O)c3ccc(Br)o3)cc2)nn1	-0.2	76.9*	8.3	1.5	2.8	13.0	16.1	-20.7
CN(C)c1ccc(N=Cc2nc(-c3ccccc3)oc2OC(=O)c2ccccc2)cc1	21.1	48.2*	2.1	-0.4	1.3	48.6*	-0.2	+
O=C1C=C(c2ccccc2Oc2ccccc2)C[C@@H](c2ccc(F)cc2)C1	.	2.4	8.3	.	.	.	.	.
Cc1ccnc2nc(C(=O)Nc3ccc(N4CCOCC4)cc3)nn12	3.9	132.8*	-1.1	1.6	-4.2	-5.2	-49.4	-10.4
SMILES	PREPL inhibitor	Rpn11 block	NadD block	PP5 inh	PP1 counter	Rpn11 inh conf	MMP-2 counter	Thrombin inh
O=C(NN1C(=O)/C(=C/c2cccs2)SC1=S)c1cccnc1	1.8	42.1*	0.7	-0.4	-2.9	1.6	-9.1	-8.4
CCC(=O)N1CCc2cc(S(=O)(=O)NCCC(=O)NCc3ccccc3OC)ccc21	-5.4	-12.7	2.2	1.9	-3.2	.	.	.
COc1cccc(/C=N/NC(=O)C(C)Cn2cnc3ccccc32)c1 (stereo not drawn)	-65.7	-5.6	-1.1	-1.8	-8.5	.	.	.
Clc1cccc(CSc2ccc(-c3ccco3)nn2)c1	-4.0	-2.8	-0.5	-0.3	-0.2	.	.	.
CCOc1ccc(CCNC(=O)CN2C(=O)NC3(CCCCC3)C2=O)cc1OCC	2.7	-6.9	-3.7	0.1	-2.6	.	.	.
Cc1ccsc1/C=C/c1ccc2ccccc2n1	-4.3	48.2*	6.4	1.6	2.4	52.6*	-21.3	21.3
COc1cc(/C=C2\SC(=S)N(NC(=O)c3ccncc3)C2=O)ccc1O	-206.3	102.6*	-2.4	2.5	4.6	72.6*	29.4	65.1*
COc1cccc2sc(Nc3nc4ccc(NC(C)=O)cc4s3)nc12	6.9	41.2*	13.0	1.1	3.7	25.3	1.6	1.8
COCC(C)NC(=O)CCSc1nc(-c2ccc(OC)cc2)cc(C(F)(F)F)n1 (stereo not drawn)	1.5	85.8*	-3.5	1.9	1.0	-14.0	-22.4	-28.1
Cc1ccc(CNC(=O)c2ccccc2N)cc1	10.4	-4.0	-3.1	-0.1	-0.5	.	.	.
O=C(COC(=O)CCN1C(=O)/C(=C\C=C\c2ccccc2)SC1=S)Nc1ccc(Br)cc1	-6.7	59.2*	10.7	0.7	13.9	23.4	-13.3	-32.4
C=CCN1C(=O)/C(=C2/Sc3ccc(OC)cc3N2C)SC1=Nc1cccc(O)c1	16.5	67.4*	16.9	-1.0	-0.2	8.3	-32.1	-12.7
CN(C)CCCNC(=O)c1cc(C(=O)c2cccc(Cl)c2Cl)c[nH]1	-10.1	3.1	-9.6	-1.0	-3.4	.	.	.
ClCC1NCC(c2ccccc2Cl)c2c1[nH]c1ccccc21 (stereo not drawn)	39.8	71.5*	9.4	2.4	2.4	33.0	37.6	18.2
CCOC(=O)/C=c1\s/c(=C\c2ccc(C(F)(F)F)cc2)c(=O)n1CC(=O)NCc1ccco1	2.4	49.4*	4.1	3.0	-0.1	36.1	-28.6	38.2

Compound activity: PubChem BioAssay, several laboratories
